Rows were chosen to be rich in hits. Some 7.3% of all compounds tested hit in one or more screens of this group.
FMDV antiviral: High Throughput Screening for Foot and Mouth Disease Virus Antivirals | FMDV antiviral cell-based qHTS | 1.2% of 410,000 active | AID 1159524, 2015 | Potency, µM (titrated, usually from 57.9 µM), hits mostly inhibitors; calls by dose curve; tested in HEK293T cells; further: read-out not given here; nearly all actives have a fitted effect of over 45% in size
AmpC detergent: qHTS Inhibitors of AmpC Beta-Lactamase (assay with detergent) | P00811 | AmpC hydrolysis of nitrocefin, absorbance 480 nm, 0.01% Triton | Potency, µM (series often up to 114 µM), most hits filed as inhibitors | 0.041% of 370,000 active; further: nearly all actives have a fitted effect of over 25% in size
Target sequence (P00811 whole entry, looked up): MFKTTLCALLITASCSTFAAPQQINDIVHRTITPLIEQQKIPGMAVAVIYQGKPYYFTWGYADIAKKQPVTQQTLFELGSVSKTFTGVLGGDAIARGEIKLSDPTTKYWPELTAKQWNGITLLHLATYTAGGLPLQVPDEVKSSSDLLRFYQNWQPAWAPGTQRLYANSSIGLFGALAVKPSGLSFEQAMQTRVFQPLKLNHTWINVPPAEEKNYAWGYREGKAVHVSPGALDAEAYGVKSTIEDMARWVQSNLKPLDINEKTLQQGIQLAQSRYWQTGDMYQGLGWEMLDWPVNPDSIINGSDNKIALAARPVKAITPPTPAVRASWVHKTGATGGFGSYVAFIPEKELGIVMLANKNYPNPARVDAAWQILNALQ
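20 mM phosphate pH 7.0 + 0.01% (detergent screen) or 0.0001% Triton X-100; 5.3 nM AmpC reagent; cpd preinc 15 min RT; nitrocefin (800 uM stock) to start; A480 q20 s × 4 min; Activity was normalised to no-enzyme and no-compound control wells.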
HCV inh: qHTS Assay for Inhibitors of Hepatitis C Virus (HCV); Huh7.5.1 HCVcc-Cre infection, luciferase reporter, 44 h; Potency, µM (top dose mostly 41.8 µM), actives largely listed as inhibitors; 3.4% of 340,000 active; AID 651820, 2012
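Infectious HCVcc-Cre (~0.5 moi) was added to cells just after compound, with cells seeded 4 h earlier at 1,000 per well. Luciferase activity after 44 h culture reported infection; substrate was incubated 15 min at room temperature before reading.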
AmpC no deterg: qHTS Inhibitors of AmpC Beta-Lactamase (assay without detergent); 0.52% of 330,000 active; P00811; Potency, µM (doses to about 57.1 µM), hits mostly inhibitors; AmpC nitrocefin hydrolysis, absorbance 480 nm, 0.0001% Triton; further: nearly all actives have a fitted effect of over 20% in size
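AmpC (5.3 nM in the dispensed reagent) in 20 mM phosphate pH 7.0 with 0.01% (detergent screen) or 0.0001% Triton X-100 was preincubated with compounds for 15 min at room temperature. Nitrocefin was then added from an 800 uM solution, and hydrolysis was followed at 480 nm.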
HCMV antiviral: qHTS Assay for inhibitors of the human cytomegalovirus (HCMV); HFF cells, HCMV-luciferase reporter, 72 h; hits give low values; activity change, negative = inhibition, % at 57.5 µM; 4.5% of 410,000 active; AID 1259415, 2018; in the data active means activity change below about -60%; inconclusive means no clear call, values can overlap the other calls; inactive means above about -39%
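Steps: HFFs plated, 16 h 37C; compounds added; HCMV-luciferase added to MOI 1 PFU/cell; 72 h 37C; OneGlo reagent, 5 min room temperature; luminescence read, normalized to controls.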
Large screens that a line does not name were inactive. Unless noted, the call rests on the fitted dose curve; in most records, active means well fitted curve in the direction sought with a large enough effect; inconclusive means small, poorly fitted or top-dose-only effect, or another doubt; inactive means no such curve, though single readings can be large; an effect the other way counts as inactive or inconclusive.

CCCCCCN1C[C@@H](O)[C@H](n2cc(-c3ccc(F)cc3)nn2)C[C@@H]1c1ccc(C)cc1	FMDV antiviral inconclusive (no result: AmpC detergent, HCV inh, AmpC no deterg)
Cn1c(=O)n(CCCc2ccccc2)c(=O)c2c1nc1n2CCN1c1ccc(F)cc1	none (no result: HCV inh, AmpC no deterg)
Nc1nonc1-c1nc2ccccc2n1CC(=O)Nc1cccc(C(F)(F)F)c1	FMDV antiviral inconclusive (no result: HCV inh, AmpC no deterg)
COc1cccc(C(=O)NCc2nc(-c3cccc(NC(=O)c4ccoc4C)c3)oc2C)c1OC	FMDV antiviral 20µM (no result: AmpC detergent, HCV inh, AmpC no deterg, HCMV antiviral)
CC(CCc1ccc(O)cc1)NCc1ccc(Br)cc1 (stereo unspecified)	HCV inh inconclusive
CC/C(=N/Nc1ccccc1)c1cnnc(-c2ccccc2)n1	HCV inh 8.91µM, HCMV antiviral inconclusive
CN(C)c1ccc(CNC(=O)c2cnc(N3CCN(Cc4cccc(C(F)(F)F)c4)C3=O)o2)cc1	none (no result: FMDV antiviral, AmpC detergent, HCV inh, AmpC no deterg)
Cc1ccc(S(=O)(=O)n2nc(OC(=O)c3ccccc3C)cc2N)cc1	AmpC no deterg 31.6µM
CCN(CC)c1ccc(NC(=O)c2nc3nc(C)cc(C(F)F)n3n2)cc1	HCV inh inconclusive, AmpC no deterg 3.16µM
CC1OC(OC2CC(O)C3(CO)C4C(O)CC5(C)C(C6=CC(=O)OC6)CCC5(O)C4CCC3(O)C2)C(O)C(O)C1O (stereo unspecified)	FMDV antiviral inconclusive, HCV inh inconclusive, HCMV antiviral -72 (no result: AmpC detergent, AmpC no deterg)
CCCCn1nc2cc(C(=O)NCc3ccc4c(c3)OCO4)ccc2c1OCC	HCV inh inconclusive, AmpC no deterg 0.32µM
Cn1c(=O)c(/C=C/c2ccccc2)nc2ccccc21	none
COCCOC(=O)c1[nH]c2c(c1C)C(=O)C(C(=O)OC)C(C)C2 (stereo unspecified)	none
COc1cc(OC)c2c(-c3cccc(-c4ccc(O)cc4)c3)cc(=O)oc2c1	FMDV antiviral inconclusive, HCV inh inconclusive (no result: AmpC detergent)
O=C(N/N=C/c1ccc[nH]1)c1ccc(O)cc1	none
Cc1ccc(Cl)cc1N1CCN(C(=O)CN2C(=O)COc3ccc(S(=O)(=O)N4CCCCCC4)cc32)CC1	FMDV antiviral inconclusive (no result: HCV inh, AmpC no deterg)
CC(=O)c1ccc(NC(=O)c2cc3c(=O)oc4ccc(C)cc4c3s2)cc1	HCMV antiviral -93 (no result: HCV inh, AmpC no deterg)
COc1ccc(-c2cc(N)n(S(=O)(=O)c3c(F)c(F)c(F)c(F)c3F)n2)cc1OC	FMDV antiviral inconclusive, AmpC detergent inconclusive, HCV inh inconclusive, HCMV antiviral -102
O=[N+]([O-])c1cccnc1N1CCCCC1	none
Cc1ccc(NC(=O)c2cccc(S(=O)(=O)N(C)c3ccccc3)c2)cc1S(=O)(=O)N1CCOCC1	FMDV antiviral inconclusive, HCV inh 4µM, HCMV antiviral -70
O=C(CCCOc1ccc(Cl)cc1)NC1CCCCC1	AmpC detergent inconclusive
O=C(N/N=C/c1ccoc1)c1ccc(Cl)cc1	HCMV antiviral -74.6
CCOC(=O)c1cc(-c2ccccc2)n(-c2cccc(C(=O)Nc3cccc(SC)c3)c2)c1C	HCMV antiviral inconclusive (no result: HCV inh, AmpC no deterg)
O=C(NC1=NCCS1)c1ccccc1OCc1ccccc1Cl	HCV inh 13µM
O=C(OCc1ccccc1F)c1cc([N+](=O)[O-])ccc1N1CCOCC1	AmpC detergent inconclusive, HCV inh 10µM
COc1cc(OC)c(C2C=C(c3ccc(C)cc3)Nc3c(C(=O)Nc4ccccc4)cnn32)cc1OC (stereo unspecified)	none (no result: HCV inh, AmpC no deterg)
Cc1ccccc1-c1noc(-c2ccc(N3CCN(C)CC3)c([N+](=O)[O-])c2)n1	FMDV antiviral inconclusive, HCMV antiviral -75 (no result: HCV inh, AmpC no deterg)
Cc1ccsc1C(=O)NNC(=O)c1cccc(S(=O)(=O)N2CCCC2)c1	HCMV antiviral active
